Screening data as filed in PubChem.
SARS PLpro yeast – qHTS of Yeast-based Assay for SARS-CoV PLP | S. cerevisiae expressing SARS-CoV PLpro, growth rescue | Potency, µM (doses to about 32.9 µM), hits mostly activators | hit rate 0.19% among 330,000; calls by dose curve; note: nearly all actives have a fitted effect of over 55% in size
Shiga inhibitor – A qHTS for Small Molecule Inhibitors of Shiga Toxin; Vero cells, Shiga toxin protein synthesis inhibition reporter; hit rate 9.2% among 290,000; inhibition, % at 38.7 µM; in the data active = inhibition mostly above about 28%, no sharp cut-off; inactive = mostly below about 43%
Pf growth 96h – Primary qHTS for delayed death inhibitors of the malarial parasite plastid, 96 hour incubation | P. falciparum luciferase reporter growth, 96 h | Potency, µM (top dose mostly 28.7 µM), most hits filed as inhibitors | hit rate 6.9% among 320,000 | AID 504834, 2011
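Plates of compound plus infected erythrocytes (2% hematocrit, 0.05% parasitemia final) incubate 96 hours, 37 C, 5% CO2. Detection reagent added; reduced luminescence from the parasites' luciferase reporter flags inhibition.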
Pf growth 48h – Primary qHTS for delayed death inhibitors of the malarial parasite plastid, 48 hour incubation; P. falciparum luciferase growth in erythrocytes, 48 h; Potency, µM (top dose mostly 28.7 µM), hits mostly inhibitors; hit rate 5.9% among 310,000
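Erythrocytes infected with P. falciparum carrying an integrated firefly luciferase reporter (2% hematocrit, 0.1% parasitemia final) were exposed to compounds in RPMI 1640 with 0.5% Albumax at 37 C, 5% CO2. Growth inhibition was scored as reduced luminescence.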
NS1 inh – qHTS Assay for Inhibitors of Influenza NS1 Protein Function; Potency, µM (top dose mostly 46.1 µM); hit rate 0.4% among 270,000; AID 2326, 2010; calls by dose curve; note: actives are rising curves; nearly all actives have a fitted effect of over 50% in size
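Growth recovery, yeast-based: influenza A NS1 expressed in S. cerevisiae causes slow growth, and suppressors are detected by OD600. The parent strain without NS1 is used as positive control.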
Cycloheximide cs – Cycloheximide Counterscreen for Small Molecule Inhibitors of Shiga Toxin. cell reporter, cycloheximide protein synthesis inhibition counterscreen. max response, %. hit rate 12% among 300,000. AID 2314, 2010; in the data active = max response mostly above about 13%, no sharp cut-off; inactive = mostly below about 14%; note: read at 38.3 µM for the half of the compounds with a filed dose
A number is an active result; - = inactive; ? = inconclusive; . = no result given; + = active, no number; [ ] = dose if it differs, or a comment. In the library only some 21% were active in any assay of this set; here they are far more common. Unless noted, calls come from the whole dose curve; as a rule, active = well fitted inhibition curve with a large enough effect; inconclusive = small, poorly fitted or top-dose-only effect, or another doubt; inactive = no such curve, though single readings can be large or run the other way.

SMILES | SARS PLpro yeast | Shiga inhibitor | Pf growth 96h | Pf growth 48h | NS1 inh | Cycloheximide cs
COc1ccccc1C(=O)NC(CCSC)C(=O)NCCCn1nc(C)cc1C (configuration not stated) | - | . | - | - | . | .
CCOc1ccccc1CNC(=O)c1ccc2c(c1)N(CC)CCS2 | - | - | - | ? | - | -
O=C(Nc1ccc2c(c1)CCCN2C(=O)c1cccs1)c1c(F)cccc1Cl | - | - | - | - | - | -
COc1ccc(NC(C)c2ccccc2)cc1 (configuration not stated) | - | 84 | ? | - | . | 35
Clc1ccc(CSc2snnc2-c2ccccc2)c(Cl)c1 | - | 98.5 | ? | - | - | 43.3
c1ccc(Cn2c[n+](Cc3ccccc3)cn2)cc1 | - | - | - | - | - | -
C=CCSC1=NNC(c2ccc(C(C)(C)C)cc2)=NN1 | - | 79.1 | - | - | - | 32.3
O=C(CCNC(=O)C1CCN(S(=O)(=O)c2ccccc2)CC1)Nc1cccc(C(F)(F)F)c1 | - | - | - | - | - | 16.2
CC(=O)N1N=C(c2ccc(C)cc2)CC1c1ccco1 (configuration not stated) | - | - | ? | - | - | 13
O=C(Nc1nc(-c2ccc(F)cc2)cs1)C1CCCO1 (configuration not stated) | - | 103.7 | - | - | - | 42.0
N#CCCn1nc(-c2ccc([N+](=O)[O-])cc2)cc1Nc1ccccc1NC(=O)C(F)(F)F | - | - | 10µM | 10µM | - | -
S=C(Nc1cccc(Cl)c1)NC1CCCCC1 | ? | - | - | ? | - | -
CCCCCn1cnc2c(sc3nc4c(cc32)CSC(C)(C)C4)c1=O | - | 149.6 | - | - | - | 61.3
C#CCSc1nnc(-c2ccc(OC)cc2)o1 | - | - | - | . | - | 37
Cc1ccc(NC(=O)C2=C(O)c3ccccc3N(C)S2(=O)=O)cc1 | - | - | - | - | - | 34
CC(C)(CN1CCC(Cc2ccccc2)CC1)NS(=O)(=O)c1ccccc1 | - | - | - | 12µM | - | -
Cc1cc(=O)[nH]c(SCC(=O)c2ccc(C(C)C)cc2)n1 | - | 32 | - | - | - | 34
CCN1C(=O)C(CC(=O)Nc2ccc(OC)cc2)N(Cc2ccc3c(c2)OCO3)C1=S (configuration not stated) | - | - | - | ? | - | -
COc1ccccc1CNC(=O)Cc1csc(NC(=O)Nc2ccccc2OC)n1 | - | . | 13µM | ? | . | .
COc1ccc(C(=O)N/N=C(\C)c2ccc(NC(=O)Cc3ccccc3)cc2)c(OC)c1 | - | - | ? | - | - | -
Cc1cccc(C)c1NC(=O)CN1C(=O)NC(C)(CCc2ccccc2)C1=O (configuration not stated) | - | - | - | - | - | -
COc1ccc(SC[C@H](Cc2ccccc2)N2CCN(C)CCC2=O)cc1 | - | - | 10µM | 13µM | - | -
Cc1ccc(C(=O)OCC(=O)N(CC(C)C)c2c(N)n(Cc3ccccc3)c(=O)[nH]c2=O)s1 | - | - | - | ? | - | -
COc1ccc2[nH]c3c(C)c4ccncc4c(C)c3c2c1 | - | - | 0.37µM | 0.37µM | - | -
CC1CCCC(C)N1C(=O)c1cc(-c2ccc(Cl)c(Cl)c2)on1 (configuration not stated) | - | - | - | - | - | -
SMILES | SARS PLpro yeast | Shiga inhibitor | Pf growth 96h | Pf growth 48h | NS1 inh | Cycloheximide cs
O=C(COc1ccc(Br)cc1)NCCCN1CCCC1=O | - | . | ? | - | . | .
Cc1cc(=O)n2nc(N3CCCC(C(=O)NCc4cccc(Br)c4)C3)sc2n1 (configuration not stated) | - | - | - | ? | - | -
O=C(Nc1ccc2c(c1)CCC2)C1COc2ccccc2O1 (configuration not stated) | - | 40 | ? | - | - | 58
Clc1cc(Cl)c(OCc2nc(-c3ccccn3)no2)cc1Cl | - | 125 | . | - | - | 47
Cc1ccc(S(=O)(=O)N(Cc2ccc(C(F)(F)F)cc2)C(=O)N2CCN(C)CC2)cc1 | - | . | - | - | . | .
O=C(Nc1ccccc1)c1ccc(S(=O)(=O)N2CCCCC2)cc1 | - | 19 | ? | ? | - | 11
CCCn1nnc(NC(=O)COc2ccc(Cl)cc2)n1 | . | - | - | - | - | -
NC(=O)c1ccsc1NC(=O)COC(=O)COc1ccccc1[N+](=O)[O-] | - | . | - | - | . | .
O=C(COC(=O)c1cc(Br)ccc1O)Nc1cccnc1Cl | - | . | - | - | . | .
O=C(Nc1ccc2ncccc2c1)c1cccc(Br)c1 | - | 46.8 | - | - | - | 38.9
CCOCCCn1c(=N)c(C(=O)NCc2ccc3c(c2)OCO3)cc2c(=O)n3ccccc3nc21 | - | - | . | ? | - | -
COc1cccc(CNC(=O)C2CCCN(S(=O)(=O)c3ccc4c(c3)C(C)(C)C(=O)N4C)C2)c1 (configuration not stated) | - | - | - | ? | - | -
COC(=O)CC1=NN(c2nc3ccccc3s2)C(=O)/C1=C/N(C)C | - | - | - | - | . | -
CC(C)c1c(C(=O)N/N=C/c2ccc3c(c2)OCO3)nnn1-c1nonc1N | - | - | - | - | - | -
COC(=O)c1ccc(COC(=O)c2nn(C)c(=O)c3ccccc23)cc1 | - | - | - | - | - | 22.7
Cc1ccc(O)c(C(=O)CC(=O)c2ccc(C(C)(C)C)cc2)c1 | - | . | ? | ? | - | 23.2
Cc1ccc(NC(=O)c2cccs2)cc1NC(=O)c1ccco1 | - | - | - | - | - | -
O=C(CNc1cc(S(=O)(=O)N2CCOCC2)ccc1N1CCCC1)N1CCc2ccccc21 | - | - | ? | 13.1µM | - | -
CC(C)(C)n1nnnc1CN(Cc1cccnc1)Cc1ccccc1Cl | - | - | . | 14.7µM | - | -
CCOc1ccc(NC(=O)CN(c2ccc(OC)cc2)S(C)(=O)=O)cc1 | - | 121 | . | - | - | 98
CC(=O)Nc1ccc(NC(=O)CSc2nc(N)c(NC(=O)c3ccccc3F)c(=O)[nH]2)cc1 | - | - | 12µM | ? | - | -
Nc1cc(Cl)ccc1N1CCCCCC1 | - | - | -[5.75 µM] | 2.6µM | . | -
CC(C)=CC(=O)Nc1nnc(-c2ccccc2)s1 | - | 14 | - | - | - | 46
Cc1cc(C)c2nc(N(CCCN(C)C)C(=O)c3ccc(S(=O)(=O)N4CCCCCC4)cc3)sc2c1 | - | . | 11.7µM | 9.28µM | . | .
O=C(NC(=S)NC(=O)c1ccccc1F)c1ccccc1F | - | 73.3 | - | - | - | 40.1
COc1cc(SC)ccc1C(=O)N(C)CC(=O)Nc1cccc2ccccc12 | - | . | - | ? | . | .
Cn1c(N)c(C(=O)COC(=O)COc2cc(Cl)c(Cl)cc2Cl)c(=O)n(C)c1=O | - | . | . | . | . | .
CC(C)OC(=O)CC12CN(C)CC(CC(=O)OC(C)C)(CN(C)C1)C2=O | - | - | ? | - | - | 35
COc1ccc(S(=O)(=O)Nc2cccc(-c3ccc(N4CCCCCC4)nn3)c2)c(OC)c1 | - | 60 | ? | - | - | 53
CCOc1ccc(NCC(=O)N/N=C/C=C/c2ccccc2)cc1 | - | - | - | - | ? | -
